Source: PubChem BioAssay (Tox21)
Several values for one entry are separate records, joined by “and”; a condition that tells them apart may be missing. Equal entries are not always repeated. Results filed as inconclusive are left out. A call without a number means that no potency is given here. A structure can be active in one record and inactive in another. Activity calls are given as the source filed them. Unless noted, calls come from the whole dose curve; as a rule, active = well fitted curve in the direction sought with a large enough effect in the repeat runs; inconclusive = weak or mixed curves; inactive = no such curve, though single readings can be large; an effect the other way counts as inactive or inconclusive.

Columns and labels:
[1] = Human pregnane X receptor (PXR) small molecule agonists, qHTS cell viability counter screen (AID 1346977); note: nearly all actives have a fitted effect of over 50% in size; note: potency is the fitted concentration of half-maximal effect
In short: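 HepG2 cells stably carrying the PXR-Luc reporter are cultured with 5% charcoal-stripped FBS and treated with compounds for 24hr. CellTiter-Fluor is added at 23hr and fluorescence is read after 1hr.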

[2] = Caspase-3/7 induction in HepG2 cells by small molecules, qHTS assay (AID 1346978); note: nearly all actives have a fitted effect of over 15% in size; note: potency is the fitted concentration of half-maximal effect
In short: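 Wild-type HepG2 cells (2,000/well) were settled 5 h at 37 C, 5% CO2, then exposed to compounds in DMSO for 17 h. Caspase-3/7 activity was read by luminescence 30 min after adding Caspase-Glo 3/7 reagent at room temperature.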

[3] = Caspase-3/7 induction in CHO-K1 cells by small molecules, qHTS cell viability counter screen (AID 1346979); note: nearly all actives have a fitted effect of over 35% in size; note: potency is the fitted concentration of half-maximal effect
In short: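 Seeding: 1,500 CHO-K1 cells/well. Rest: 5hr, 37C. Treatment: compounds in DMSO, 16hr. Read: CellTiter-Fluor, 1hr, fluorescence.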

[4] = Caspase-3/7 induction in CHO-K1 cells by small molecules, qHTS assay (AID 1346980); note: nearly all actives have a fitted effect of over 15% in size; note: potency is the fitted concentration of half-maximal effect
In short: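 Wild-type cells were seeded at 1,500 per well and settled 5 hr at 37 C, 5% CO2, then exposed to DMSO-dissolved compounds for 17 hr. Caspase-Glo 3/7 reagent was added, and luminescence was read after 30min at room temperature.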

[5] = Caspase-3/7 induction in HepG2 cells by small molecules, qHTS cell viability counter screen (AID 1346981); note: nearly all actives have a fitted effect of over 30% in size; note: potency is the fitted concentration of half-maximal effect
In short: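 Fluorescence read-out of live-cell protease activity (CellTiter-Fluor) after 1 hr with reagent. This was measured in the same wells as the caspase-3/7 luminescence, on HepG2 cells exposed to DMSO-dissolved compounds for 16 hr at 37 C.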

[6] = biological target: Nuclear receptor subfamily 1 group I member 2 (Homo sapiens) (UniProt O75469); assay: Human pregnane X receptor (PXR) small molecule agonists, qHTS assay (AID 1346982); note: nearly all actives have a fitted effect of over 35% in size; note: potency is the fitted concentration of half-maximal effect
Nuclear receptor subfamily 1 group I member 2 (Homo sapiens), sequence (O75469 whole entry, looked up): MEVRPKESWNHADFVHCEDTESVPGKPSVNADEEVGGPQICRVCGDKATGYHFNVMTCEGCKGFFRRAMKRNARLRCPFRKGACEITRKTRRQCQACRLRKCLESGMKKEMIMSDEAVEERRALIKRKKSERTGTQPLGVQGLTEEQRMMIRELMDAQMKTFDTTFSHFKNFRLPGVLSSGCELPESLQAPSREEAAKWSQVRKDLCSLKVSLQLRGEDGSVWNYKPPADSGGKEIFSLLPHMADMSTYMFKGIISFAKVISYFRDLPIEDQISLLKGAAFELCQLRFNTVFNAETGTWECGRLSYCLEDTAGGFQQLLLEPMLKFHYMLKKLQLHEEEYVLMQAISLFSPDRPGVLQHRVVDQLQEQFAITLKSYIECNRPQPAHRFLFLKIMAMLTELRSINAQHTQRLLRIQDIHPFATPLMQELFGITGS
In short: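 HepG2 PXR-Luc reporter line, 5% charcoal-stripped FBS; 5 hr pre-incubation, compound (DMSO) 24 hr at 37 C/5% CO2; ONE-Glo 30 min RT; luminescence read-out.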

[7] = biological target: Acetylcholinesterase (Homo sapiens) (UniProt P22303); assay: Acetylcholinesterase (AChE) small molecule antagonists: colormetric cell-based qHTS assay (AID 1347395; calls by dose curve; note: nearly all actives have a fitted effect of over 30% in size; note: potency is the fitted concentration of half-maximal effect)
Acetylcholinesterase (Homo sapiens), sequence (P22303 whole entry, looked up): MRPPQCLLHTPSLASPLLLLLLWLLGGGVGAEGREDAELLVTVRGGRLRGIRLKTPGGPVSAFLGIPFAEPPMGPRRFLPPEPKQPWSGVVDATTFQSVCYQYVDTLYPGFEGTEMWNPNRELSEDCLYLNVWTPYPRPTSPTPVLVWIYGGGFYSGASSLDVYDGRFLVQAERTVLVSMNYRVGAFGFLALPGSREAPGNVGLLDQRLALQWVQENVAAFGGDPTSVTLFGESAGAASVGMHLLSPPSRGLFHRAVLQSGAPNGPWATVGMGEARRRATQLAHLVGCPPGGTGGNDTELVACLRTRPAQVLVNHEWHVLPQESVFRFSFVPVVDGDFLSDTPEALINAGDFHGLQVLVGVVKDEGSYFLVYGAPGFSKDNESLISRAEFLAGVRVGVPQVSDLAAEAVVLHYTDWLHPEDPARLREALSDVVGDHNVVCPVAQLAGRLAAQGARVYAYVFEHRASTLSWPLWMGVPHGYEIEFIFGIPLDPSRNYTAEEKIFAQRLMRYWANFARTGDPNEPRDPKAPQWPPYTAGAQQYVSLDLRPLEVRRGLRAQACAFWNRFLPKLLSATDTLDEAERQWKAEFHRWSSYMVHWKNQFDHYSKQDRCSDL
In short: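 Quantitative HTS in attached SH-SY5Y cells: 30 min compound exposure, then 90 min with acetylthiocholine and DTNB at 37 C; colour from thiocholine reports AChE activity.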

[8] = biological target: Acetylcholinesterase (Homo sapiens) (UniProt P22303); assay: Acetylcholinesterase (AChE) small molecule antagonists: enzyme-based qHTS assay (AID 1347397; calls by dose curve; note: nearly all actives have a fitted effect of over 55% in size; note: potency is the fitted concentration of half-maximal effect); conditions: Potency: AChE enzyme activity inhibition; outcome: AChE enzyme activity inhibition
In short: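 Compound or DMSO vehicle was pin-transferred onto recombinant human AChE (50 mU/mL as dispensed) and left 30 min at room temperature. Acetylthiocholine with DTNB then started the reaction, read colorimetrically 10 min later.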

[9] = biological target: Acetylcholinesterase (Homo sapiens) (UniProt P22303); assay: Acetylcholinesterase (AChE) small molecule antagonists: fluorescence cell-based qHTS assay (AID 1347398; calls by dose curve; note: nearly all actives have a fitted effect of over 50% in size; note: potency is the fitted concentration of half-maximal effect); conditions: Potency: AChE activity; outcome: AChE activity
In short: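 Using neuroblastoma SH-SY5Y cells as the enzyme source, test chemicals are preincubated 30 min at 37 C; AChE-driven acetylthiocholine cleavage is then quantified by thiocholine-dependent Thiolite Green fluorescence after 40 min at room temperature.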

[10] = biological target: Acetylcholinesterase (Homo sapiens) (UniProt P22303); assay: Acetylcholinesterase (AChE) small molecule antagonists: enzyme-based qHTS assay with human liver microsomes (AID 1347399; calls by dose curve; note: nearly all actives have a fitted effect of over 60% in size); conditions: Potency: qHTS inhibition; outcome: qHTS inhibition
In short: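 Recombinant human AChE (50 mU/mL in the enzyme mix) and human liver microsomes (0.25 mg/mL final) were preincubated with compound and NADPH (0.25 mg/mL final) for 30 min at 37 C. Acetylthiocholine/DTNB was then added; thiocholine was read colorimetrically after 10 min at room temperature.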

[11] = biological target: Cytochrome P450 2D6 (Homo sapiens) (UniProt P10635); assay: Cytochrome P450 Family 2 Subfamily D Member 6 (CYP2D6) small molecule antagonists: luciferase reporter qHTS assay (AID 1671196); note: nearly all actives have a fitted effect of over 50% in size; note: potency is the fitted concentration of half-maximal effect
Cytochrome P450 2D6 (Homo sapiens), sequence (P10635 whole entry, looked up): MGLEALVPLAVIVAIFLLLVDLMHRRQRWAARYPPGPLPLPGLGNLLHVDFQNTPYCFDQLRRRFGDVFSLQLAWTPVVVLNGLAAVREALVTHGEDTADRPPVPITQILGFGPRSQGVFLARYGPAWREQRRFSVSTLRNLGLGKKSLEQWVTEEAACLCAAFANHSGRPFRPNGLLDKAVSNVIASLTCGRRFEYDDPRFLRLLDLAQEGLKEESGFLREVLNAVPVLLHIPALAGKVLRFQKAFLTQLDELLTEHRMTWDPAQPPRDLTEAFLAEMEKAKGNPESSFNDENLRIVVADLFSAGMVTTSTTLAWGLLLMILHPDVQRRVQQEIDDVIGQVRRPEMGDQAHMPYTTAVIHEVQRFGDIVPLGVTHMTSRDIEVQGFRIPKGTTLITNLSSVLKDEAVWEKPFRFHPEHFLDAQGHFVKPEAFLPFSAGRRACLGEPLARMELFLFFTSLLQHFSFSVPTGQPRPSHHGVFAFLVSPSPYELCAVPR
In short: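 Luminogenic proluciferin substrate, CYP2D6 enzyme; 10 min RT preincubation with compound, NADPH regeneration system added, 1 h RT. Stop/detection reagent, 20 min RT, luminescence read (RLU). Signal proportional to CYP activity.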

[12] = biological target: Cytochrome P450 2C19 (Homo sapiens) (UniProt P33261); assay: Cytochrome P450 Family 2 Subfamily C Member 19 (CYP2C19) small molecule antagonists: luciferase reporter qHTS assay (AID 1671197); note: nearly all actives have a fitted effect of over 65% in size; note: potency is the fitted concentration of half-maximal effect
In short: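 CYP2C19 P450-Glo, 1536-well qHTS. Cpd + enzyme/proluciferin substrate 10 min RT; + NADPH regen, 37C 1 h; stop with luciferin detection reagent, 20 min RT, luminescence (RLU). Pos ctrl ketoconazole.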

[13] = biological target: Cytochrome P450 2C9 (Homo sapiens) (UniProt P11712); assay: Cytochrome P450 Family 2 Subfamily C Member 9 (CYP2C9) small molecule antagonists: luciferase reporter qHTS assay (AID 1671198); note: nearly all actives have a fitted effect of over 50% in size; note: potency is the fitted concentration of half-maximal effect
Cytochrome P450 2C9 (Homo sapiens), sequence (P11712 whole entry, looked up): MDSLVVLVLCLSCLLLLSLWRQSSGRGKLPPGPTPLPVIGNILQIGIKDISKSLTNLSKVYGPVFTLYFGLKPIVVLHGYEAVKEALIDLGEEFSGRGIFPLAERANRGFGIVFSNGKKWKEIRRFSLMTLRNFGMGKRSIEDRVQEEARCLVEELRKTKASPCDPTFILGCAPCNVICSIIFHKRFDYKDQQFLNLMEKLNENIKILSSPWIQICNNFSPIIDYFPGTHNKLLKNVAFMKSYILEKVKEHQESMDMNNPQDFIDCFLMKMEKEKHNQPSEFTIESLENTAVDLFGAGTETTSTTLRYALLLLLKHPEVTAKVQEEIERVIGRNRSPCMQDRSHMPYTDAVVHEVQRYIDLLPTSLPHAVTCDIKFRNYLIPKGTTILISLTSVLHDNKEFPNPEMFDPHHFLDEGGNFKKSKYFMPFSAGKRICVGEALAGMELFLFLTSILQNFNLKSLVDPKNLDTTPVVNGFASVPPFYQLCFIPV
In short: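 CYP2C9 activity was measured with a P450-Glo proluciferin substrate. Enzyme–substrate mix was held with compound for 10 min at room temperature, then NADPH regeneration solution was added for 1 h at 37C. Luciferin product was read as luminescence.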

[14] = biological target: Cytochrome P450 1A2 (Homo sapiens) (UniProt P05177); assay: Cytochrome P450 Family 1 Subfamily A Member 2 (CYP1A2) small molecule antagonists: luciferase reporter qHTS assay (AID 1671199); note: nearly all actives have a fitted effect of over 50% in size; note: potency is the fitted concentration of half-maximal effect
Cytochrome P450 1A2 (Homo sapiens), sequence (P05177 whole entry, looked up): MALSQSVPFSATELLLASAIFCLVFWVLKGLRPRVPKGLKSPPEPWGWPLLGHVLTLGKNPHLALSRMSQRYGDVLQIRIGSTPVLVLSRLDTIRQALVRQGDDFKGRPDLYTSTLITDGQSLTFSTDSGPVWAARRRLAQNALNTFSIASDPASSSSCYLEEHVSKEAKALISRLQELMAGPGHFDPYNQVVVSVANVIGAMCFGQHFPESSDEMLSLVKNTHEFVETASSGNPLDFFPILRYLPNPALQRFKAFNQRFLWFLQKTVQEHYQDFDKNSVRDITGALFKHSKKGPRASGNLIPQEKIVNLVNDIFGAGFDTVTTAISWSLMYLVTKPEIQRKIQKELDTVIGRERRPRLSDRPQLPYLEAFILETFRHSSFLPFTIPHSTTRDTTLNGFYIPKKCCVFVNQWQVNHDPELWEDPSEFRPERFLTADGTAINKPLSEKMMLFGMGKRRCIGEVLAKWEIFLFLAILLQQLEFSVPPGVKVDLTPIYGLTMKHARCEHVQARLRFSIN
In short: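 Luminescence readout (relative luminescence units) after luciferin detection reagent, 20 min RT. Preceded by 1 h room-temperature CYP1A2 reaction with NADPH regeneration solution following 10 min compound preincubation with enzyme and proluciferin substrate. Furafylline positive control.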

[15] = biological target: Voltage-gated inwardly rectifying potassium channel KCNH2 (Homo sapiens) (UniProt Q12809); assay: Human Ether-a-go-go-Related Gene (hERG) channel small molecule antagonists: fluorescence cell-based qHTS assay (AID 1671200); note: nearly all actives have a fitted effect of over 50% in size; note: potency is the fitted concentration of half-maximal effect
Voltage-gated inwardly rectifying potassium channel KCNH2 (Homo sapiens), sequence (Q12809 whole entry, looked up): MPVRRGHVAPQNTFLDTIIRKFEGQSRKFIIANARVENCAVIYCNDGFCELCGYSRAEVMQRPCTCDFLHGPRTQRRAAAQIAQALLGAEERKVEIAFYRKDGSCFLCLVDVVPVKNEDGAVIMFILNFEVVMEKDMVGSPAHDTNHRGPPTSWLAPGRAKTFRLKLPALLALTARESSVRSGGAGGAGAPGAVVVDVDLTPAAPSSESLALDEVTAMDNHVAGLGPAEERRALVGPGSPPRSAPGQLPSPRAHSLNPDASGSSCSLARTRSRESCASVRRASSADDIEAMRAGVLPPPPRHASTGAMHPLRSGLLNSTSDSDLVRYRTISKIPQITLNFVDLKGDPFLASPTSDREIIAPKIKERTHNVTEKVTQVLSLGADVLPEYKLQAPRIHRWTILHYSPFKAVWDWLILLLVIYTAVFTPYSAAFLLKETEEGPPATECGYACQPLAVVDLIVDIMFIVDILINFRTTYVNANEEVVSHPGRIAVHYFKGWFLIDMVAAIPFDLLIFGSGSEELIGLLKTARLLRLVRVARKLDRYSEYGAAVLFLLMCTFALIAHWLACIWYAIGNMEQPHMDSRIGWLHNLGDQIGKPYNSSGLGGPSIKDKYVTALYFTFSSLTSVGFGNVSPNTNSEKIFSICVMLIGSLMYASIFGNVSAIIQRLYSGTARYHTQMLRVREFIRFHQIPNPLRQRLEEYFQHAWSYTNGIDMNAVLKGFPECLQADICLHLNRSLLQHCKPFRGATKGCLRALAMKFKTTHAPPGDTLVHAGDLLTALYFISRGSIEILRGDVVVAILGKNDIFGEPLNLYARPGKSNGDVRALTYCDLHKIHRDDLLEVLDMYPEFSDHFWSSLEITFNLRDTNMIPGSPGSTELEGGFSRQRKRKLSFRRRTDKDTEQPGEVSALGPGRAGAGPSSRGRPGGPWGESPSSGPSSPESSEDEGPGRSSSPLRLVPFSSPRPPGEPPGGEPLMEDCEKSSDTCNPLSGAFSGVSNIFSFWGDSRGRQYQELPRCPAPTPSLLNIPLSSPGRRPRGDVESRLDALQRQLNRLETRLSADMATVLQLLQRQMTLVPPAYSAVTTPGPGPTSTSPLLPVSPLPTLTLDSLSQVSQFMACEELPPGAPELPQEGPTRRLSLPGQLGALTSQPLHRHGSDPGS
In short: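 First, 1000 cells per well are seeded and cultured overnight at 37 C. Next, FluxOR II dye is loaded for 1 h at room temperature, protected from light. After 10 more minutes, stimulus is added and fluorescence is read.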

[16] = biological target: Cytochrome P450 3A4 (Homo sapiens) (UniProt P08684); assay: Cytochrome P450 Family 3 Subfamily A Member 4 (CYP3A4) small molecule antagonists: luciferase reporter qHTS assay (AID 1671201)
Cytochrome P450 3A4 (Homo sapiens), sequence (P08684 whole entry, looked up): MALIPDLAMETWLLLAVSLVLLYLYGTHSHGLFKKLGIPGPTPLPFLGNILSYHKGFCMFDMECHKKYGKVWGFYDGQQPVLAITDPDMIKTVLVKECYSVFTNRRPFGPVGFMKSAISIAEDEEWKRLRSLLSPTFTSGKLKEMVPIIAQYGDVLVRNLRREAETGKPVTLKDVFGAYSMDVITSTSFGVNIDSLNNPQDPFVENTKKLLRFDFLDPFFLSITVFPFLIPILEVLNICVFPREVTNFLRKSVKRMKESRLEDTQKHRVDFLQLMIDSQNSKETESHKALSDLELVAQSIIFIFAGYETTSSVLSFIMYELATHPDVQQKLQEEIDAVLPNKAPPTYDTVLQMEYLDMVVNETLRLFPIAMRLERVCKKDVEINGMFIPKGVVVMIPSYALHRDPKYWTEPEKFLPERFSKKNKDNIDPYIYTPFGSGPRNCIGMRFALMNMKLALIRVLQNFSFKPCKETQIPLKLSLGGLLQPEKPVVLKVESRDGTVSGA
In short: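 Enzyme and proluciferin substrate are mixed with test chemicals for 10 min, then NADPH regeneration system drives turnover for 1 h at room temperature. A detection reagent halts the reaction; luminescence after 20 min gives relative activity.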

[17] = biological target: Nuclear receptor subfamily 1 group I member 2 (Rattus norvegicus) (UniProt Q9R1A7); assay: Rat pregnane X receptor (rPXR) activation by small molecules, qHTS assay (AID 1346983); conditions: rPXR luciferase reporter cells, One-Glo luminescence, 24 h; stronger effect = higher value; note: nearly all actives have a fitted effect of over 20% in size
Nuclear receptor subfamily 1 group I member 2 (Rattus norvegicus), sequence (Q9R1A7 whole entry, looked up): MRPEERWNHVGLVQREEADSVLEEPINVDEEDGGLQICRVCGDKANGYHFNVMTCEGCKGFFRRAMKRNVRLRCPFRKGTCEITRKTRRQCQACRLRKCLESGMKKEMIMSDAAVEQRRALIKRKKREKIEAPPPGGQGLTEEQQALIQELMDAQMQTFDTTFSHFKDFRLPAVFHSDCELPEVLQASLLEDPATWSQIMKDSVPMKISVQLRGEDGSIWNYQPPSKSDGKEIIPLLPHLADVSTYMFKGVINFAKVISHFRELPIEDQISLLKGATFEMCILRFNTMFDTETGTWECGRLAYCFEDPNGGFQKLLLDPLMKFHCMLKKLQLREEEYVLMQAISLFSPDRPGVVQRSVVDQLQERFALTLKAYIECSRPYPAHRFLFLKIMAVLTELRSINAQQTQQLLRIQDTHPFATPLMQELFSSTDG
In short: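 Cell-based rPXR luciferase reporter assay, 2,000 cells per well, rested 5hr at 37 C before compound addition in DMSO, then 24 hr at 37 C. One-Glo reagent was added and luminescence read after 30 min at room temperature.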

[18] = biological target: Nuclear receptor subfamily 1 group I member 2 (Homo sapiens) (UniProt O75469); assay: CYP3A4 induction through human pregnane X receptor (PXR) by small molecules, qHTS assay (AID 1346984); note: nearly all actives have a fitted effect of over 40% in size
In short: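 HepG2-derived DPX-2 line carrying PXR plus a CYP3A4-promoter luciferase reporter; cells plated 5 hr, compound-exposed 24 hr at 37C. CYP3A4 activity probed with 3uM (final) Luciferin-IPA for 3hr, then luciferase read after One-Glo.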

[19] = biological target: Nuclear receptor subfamily 1 group I member 2 (Homo sapiens) (UniProt O75469); assay: Human pregnane X receptor (PXR) activation by small molecules, qHTS assay (AID 1346985); note: nearly all actives have a fitted effect of over 40% in size; note: potency is the fitted concentration of half-maximal effect
In short: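 DPX-2 cells (HepG2 co-transfected with a PXR response element and a CYP3A4-promoter luciferase construct) were seeded at 2,000 per well, rested 5 hr at 37C, then exposed to DMSO-dissolved compounds for 24 hr. Activation was read as luciferase luminescence.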

Structure (SMILES)	Potency [1]	Potency [2]	Potency [3]	Potency [4]	Potency [5]	Potency [6]	Potency [7]	Potency [8]	Potency [9]	Potency [10]	Potency [11]	Potency [12]	Potency [13]	Potency [14]	Potency [15]	Potency [16]	max activation [17]	outcome [18]	Potency [19]
NNCCO	inactive	inactive	inactive	inactive	inactive	inactive	inactive	inactive	inactive	inactive	inactive	inactive	inactive	inactive	inactive	inactive	–	–	–
C1CS1	inactive	inactive	inactive	inactive	inactive	inactive	inactive	inactive	inactive	inactive	inactive	inactive	inactive	64.9 µM (active)	inactive	inactive	–	–	–
CN1C[C@H](C(=O)N[C@]2(C)O[C@@]3(O)[C@@H]4CCCN4C(=O)[C@H](Cc4ccccc4)N3C2=O)C=C2c3cccc4[nH]cc(c34)C[C@H]21	39.8 µM (active)	inactive	30.8 µM (active) and 18 µM (active)	inactive	30.8 µM (active) and 22.6 µM (active)	2.74 µM (active) and 4.03 µM (active)	1.01 µM (active) and 8.32 µM (active)	5.67 µM (active)	505 nM (active)	inactive	28.4 µM (active) and inactive	28.4 µM (active) and 18.6 µM (active)	–	20.1 µM (active)	22 µM (active)	–	-2.24% (inactive)	inactive	2.51 µM (active)
CCCC[N+]1(C)[C@@H]2CC(OC(=O)[C@H](CO)c3ccccc3)C[C@H]1[C@@H]1O[C@@H]12 (some centres not stated)	inactive	inactive	inactive	inactive	inactive	inactive	inactive	inactive	inactive	–	1.55 µM (active)	inactive	inactive	inactive	–	–	-0.805% (inactive)	inactive	inactive
CCCCCl	inactive	inactive	inactive	inactive	inactive	inactive	inactive	inactive	inactive	inactive	18.3 µM (active)	41 µM (active)	–	57.9 µM (active)	inactive	inactive	-0.159% (inactive)	inactive	inactive
COc1ccccc1N1CCNCC1	inactive	inactive	inactive	inactive	inactive	inactive	–	–	–	–	inactive	inactive	inactive	inactive	inactive	inactive	-3.01% (inactive)	inactive	inactive
NP(N)(=O)NC(=O)c1ccc(F)cc1	inactive	inactive	inactive	inactive	inactive	inactive	inactive	inactive	inactive	–	–	–	inactive	–	–	–	0.566% (inactive)	inactive	inactive
O=C(N/N=C/c1ccc([N+](=O)[O-])o1)c1cc([N+](=O)[O-])cc([N+](=O)[O-])c1O	21.1 µM (active)	inactive	23.7 µM (active)	inactive	13.3 µM (active)	inactive	inactive	inactive	inactive	–	inactive	inactive	30.9 µM (active)	inactive	inactive	inactive	3.24% (inactive)	inactive	inactive
CN1C(=O)CN=C(c2ccccc2)c2cc([N+](=O)[O-])ccc21	inactive	inactive	inactive	inactive	inactive	inactive	inactive	inactive	inactive	inactive	inactive	inactive	–	inactive	inactive	inactive	8.45% (inactive)	inactive	–
CC(C)CCON=O	inactive	inactive	inactive	inactive	inactive	inactive	inactive	inactive	inactive	–	–	inactive	inactive	inactive	inactive	inactive	-3.41% (inactive)	inactive	inactive
CC(C)(C)CC(C)(C)c1ccc(O)cc1	54.5 µM (active)	51.4 µM (active)	50 µM (active)	51.4 µM (active)	61.1 µM (active)	19.3 µM (active) and inactive	39.9 µM (active) and inactive	inactive	31.7 µM (active) and inactive	inactive	39.9 µM (active) and inactive	inactive	22.4 µM (active) and 15.5 µM (active)	37.3 µM (active)	40 µM (active)	inactive	–	–	–
C[N+]1(CCC(C(N)=O)(c2ccccc2)c2ccccc2)CCCCC1	inactive	inactive	inactive	inactive	inactive	inactive	inactive	inactive	–	inactive	8.71 µM (active)	inactive	inactive	inactive	inactive	–	-4.99% (inactive)	inactive	inactive
CC[N+]1(C)CCCC(OC(=O)C(O)(c2ccccc2)c2ccccc2)C1 (configuration not stated)	inactive	inactive	inactive	inactive	inactive	inactive	inactive	inactive	inactive	inactive	2.75 µM (active)	inactive	–	inactive	inactive	inactive	2.38% (inactive)	inactive	inactive
CCC1(CC)C(=O)NC(=O)NC1=O	inactive	inactive	inactive	inactive	inactive	inactive	inactive	inactive	inactive	inactive	inactive	–	inactive	inactive	inactive	inactive	0.212% (inactive)	inactive	inactive
